FBPA Giardia inh: Giardia lamblia aldolase inhibition. purified Giardia FBPA. Potency, µM (highest dose often 59.6 µM), without a hit: at the highest dose activity, negative = inhibition, hits mostly inhibitors. 290,000 tested, 0.71% active. A8B2U2; further: potency means the concentration at half of the fitted maximal effect; on the % scale 0 is the no-effect control and ±100 the full control effect; nearly all actives have a fitted effect of over 55% in size
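Giardia FBPA (40 nM reagent) was preincubated 10 min at RT with compound (up to 57.5 uM final), then substrate plus GAPDH/TPI/NAD/arsenate coupling system with diaphorase/resazurin was added; resorufin fluorescence (525/598 nm) was read after 20 min.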
NS1 function inh: influenza NS1 inhibition; Potency, µM (series often up to 46.1 µM), without a hit: at the top dose activity, positive = more growth; 270,000 tested, 0.4% active; calls by dose curve; further: potency means the concentration at half of the fitted maximal effect; actives are rising curves; nearly all actives have a fitted effect of over 50% in size
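OD600 was taken as the measure of yeast growth restored by compound in an NS1-expressing S. cerevisiae strain. Cells had been washed out of glucose medium and diluted 1:100 into galactose -URA medium, pH 6.0.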
Shiga inhibitor: Shiga toxin inhibition. Vero cells, Shiga toxin protein synthesis inhibition reporter. inhibition, % at 38.7 µM. 290,000 tested, 9.2% active. AID 2315; in the data active means inhibition mostly above about 28%, no sharp cut-off; inactive means mostly below about 43%; further: 0% is about no effect
Cycloheximide cs: counter-screen hit for Shiga toxin inhibitors, cycloheximide. cell reporter, cycloheximide protein synthesis inhibition counterscreen. max response, %. 300,000 tested, 12% active; in the data active means max response mostly above about 13%, no sharp cut-off; inactive means mostly below about 14%; further: read at 38.3 µM for the half of the compounds with a filed dose; 0% is about no effect
LmPK inhibitor: blocks Leishmania mexicana pyruvate kinase activity. Q27686. purified LmPK, Kinase-Glo ATP luminescence, 1 h. Potency, µM (series often up to 57.5 µM), for the others: at the highest dose activity change, negative = inhibition, most hits filed as inhibitors. 290,000 tested, 0.37% active. AID 1721; further: potency means the concentration at half of the fitted maximal effect; on the % scale 0 is the no-effect control and ±100 the full control effect
Target sequence (Q27686 whole entry, looked up): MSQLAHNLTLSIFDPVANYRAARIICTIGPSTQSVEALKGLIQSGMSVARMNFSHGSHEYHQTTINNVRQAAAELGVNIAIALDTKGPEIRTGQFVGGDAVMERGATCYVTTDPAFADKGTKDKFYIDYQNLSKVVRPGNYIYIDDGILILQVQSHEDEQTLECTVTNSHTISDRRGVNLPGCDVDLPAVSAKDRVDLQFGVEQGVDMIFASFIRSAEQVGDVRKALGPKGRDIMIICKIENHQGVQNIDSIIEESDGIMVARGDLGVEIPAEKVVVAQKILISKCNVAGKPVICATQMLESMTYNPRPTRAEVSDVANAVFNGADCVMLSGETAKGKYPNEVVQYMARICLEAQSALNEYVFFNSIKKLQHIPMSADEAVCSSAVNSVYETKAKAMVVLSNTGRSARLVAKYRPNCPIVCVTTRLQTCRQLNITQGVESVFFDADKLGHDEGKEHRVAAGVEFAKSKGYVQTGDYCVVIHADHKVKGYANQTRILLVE
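Screened at intermediate enzyme activity to detect both inhibitors and activators: LmPK at 0.1 nM, with a 0.5 nM enzyme column as activation reference. PEP 0.5 mM, ADP 0.1 mM; ATP detected by luminescence after 1 h.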
* = called active by the depositor; u = inconclusive; x = no result shown; [ ] = dose if it differs, or a comment. An excerpt weighted towards active compounds, which were near 14% of everything screened. Unless noted, the call rests on the fitted dose curve; in most records, active means well fitted curve in the direction sought with a large enough effect; inconclusive means small, poorly fitted or top-dose-only effect, or another doubt; inactive means no such curve, though single readings can be large; an effect the other way counts as inactive or inconclusive.

SMILES | FBPA Giardia inh | NS1 function inh | Shiga inhibitor | Cycloheximide cs | LmPK inhibitor
COCCn1c(=O)c(-c2ccc(Cl)cc2)nc2cnc(N3CCNCC3)nc21 | 0% | x | x | x | x
Oc1ccc(NCc2ccccc2OCc2ccccc2F)cc1 | 13µM* | -50% | 5 | -2 | 1%
CCOc1cccc(C(=O)NC(=S)Nc2ccc(N3CCN(CC)CC3)cc2)c1 | -15% | 5% | 51 | 0 | -2%
O=[N+]([O-])c1cccc(N(CC(O)CN2CCCC2)S(=O)(=O)c2ccccc2)c1 (centres undefined) | -4% | 14% | 4 | -3 | 5%
Cc1ccc(NC(=O)c2ccc(OC(=O)COc3ccc(Cl)c(C)c3)cc2)cc1 | 4% | 9% | 96* | 49* | 4%
O=C(Nc1nc2ccccc2n1CCN1CCCCC1)c1ccc(Cl)cc1 | 5% | 4% | 36 | 10 | 5%
Cc1cc(C)cc(N=Cc2c(O)c3ccccc3oc2=O)c1 | 3% | x | 12 | 15 | -4%
Cc1sc(NC(=O)c2ccco2)c(CN2CCN(Cc3ccccc3)CC2)c1C | -4% | x | 4 | 7 | 0%
CCOC(=O)c1csc(-n2nc(C)cc2C(F)(F)F)n1 | 1% | 1% | 38 | 33* | 11%
CCOc1ccc(C(=O)Nc2cccc(C)n2)cc1 | -12% | -9% | 25 | 25* | 16µM*
N#Cc1c(NC(=S)NC(=O)c2ccccc2)sc2c1CCC2 | -9% | 12% | 37 | 32* | 1%
CCc1nc(Nc2ccc3c(c2)OCCO3)c2oc3ccccc3c2n1 | -18% | -1% | 6 | 17* | 4%
COc1ccc2[nH]c(C)c(-c3csc(N)n3)c2c1 | -30% | u | 1 | -3 | 0%
O=C(O)C[C@H]1OCC=C2CN3CC[C@@]45C6=CC(=O)C(=O)C([N+](=O)[O-])=C6N[C@H]4[C@H]1[C@H]2C[C@@H]35 | x | -8% | x | x | x
O=C(Oc1ccc(-c2cnc3ccccc3n2)cc1)c1ccco1 | 1% | 6% | 64 | 23* | -28%
CC(=O)Nc1ncc(Cc2cccc(Cl)c2)s1 | -3% | -76% | 23 | 2 | 1%
O=C(NN1CC(C(=O)OCc2ccc(Br)cc2)CC1=O)c1ccccc1 (centres undefined) | x | -10% | -4 | -1 | -2%
Cc1ccc(NC(=O)CO/N=C/c2ccc(N(C)C)cc2)cc1 | 6% | -5% | -10 | 10 | -1%
O=S(=O)(c1ccc(Br)cc1)N1CCCc2ccccc21 | -4% | -43% | -7 | 12* | 3%
Cc1cc(-n2nnc3ccccc32)nc2ccccc12 | 0% | 5% | 11 | 15* | 4%
O=C(O)c1cncc(Br)c1 | -1% | 8% | -6 | -2 | -3%
COc1ccc(-n2c(C)cc(/C=C3\SC(=S)NC3=O)c2C)cc1 | -8% | -5% | 13 | 6 | 3%
O=C(/C=C/c1ccc([N+](=O)[O-])cc1)NCc1cccs1 | -13% | 7% | 13* | 38* | -2%
COc1cccc(C(=O)c2c[nH]c(C(=O)NCc3ccco3)c2)c1 | -2% | 10% | 18 | 23* | 3%
C/C(CC(=O)Nc1cccc(Cl)c1Cl)=N\NC(=O)c1ccccc1C | -29% | 3% | 18 | 11* | -4%
SMILES | FBPA Giardia inh | NS1 function inh | Shiga inhibitor | Cycloheximide cs | LmPK inhibitor
Cc1nc(CC(=O)Nc2nc(C(C)(C)C)cs2)cs1 | -1% | 1% | 88* | 17 | 1%
COc1ccc(-c2nncnn2)cc1 | 0% | -33% | 22 | 16 | 1%
CCc1cc(C(=O)NNC(=S)Nc2ccccc2C)cs1 | 0% | 14% | 96* | 38* | -26%
COC(=O)c1ccc(COc2ccc(F)cc2)o1 | 9% | 3% | 53* | 28* | 2%
CCOC(=O)c1cccc(NC(=O)c2ccc(NC(=O)c3ccco3)cc2)c1 | x | 9% | -14 | -3 | -9%
Cc1ccc(-c2csnn2)cc1 | 5% | 2% | 28 | -1 | -11%
N#Cc1cc2c(nc1SCc1ccncc1)CCC2 | 1% | -18% | 102* | 43* | 14%
Clc1ccc(-c2nnc(CNC3CC3)o2)cc1 | 11% | -9% | 23 | 21* | -4%
Cc1ccc2nc(-c3ccc(NC(=O)CNC4CC4)cc3)sc2c1 | u | 9% | 95* | 42* | -5%
CC1CN(C(=S)SCCN2Cc3ccccc3C2=O)CC(C)O1 (centres undefined) | -6% | 11% | 9 | 6 | 3%
O=C(NCCCO)c1c(O)c2cccc3c2n(c1=O)CCC3 | 7% | -44% | 42 | 6 | 4%
CCc1ccccc1Nc1nc(N)nc(COC(=O)c2cccn2C)n1 | -2% | 7% | 46 | 30* | -1%
CCCN1CCC(NC(=O)Cc2cccc(C)c2)CC1 | -3% | 0% | -9 | -3 | 6%
O=C1Nc2ccccc2Oc2cc([N+](=O)[O-])ccc21 | -22% | x | 42 | 31 | 2%
O=C(NCCc1cnn(-c2ccccc2)c1)c1cc(COc2c(F)cccc2F)on1 | 0% | -3% | 68* | 27* | 5%
c1ccc2c(c1)oc1c(Nc3ccc4c(c3)OCCO4)ncnc12 | -19% | -31% | 69* | 54* | -13%
COC(=O)c1ccc2c(c1)NC1=C(C(=O)CC(C)(C)C1)C(c1ccncc1)N2 (centres undefined) | -21% | -6% | 84* | 42* | 1%
Cc1ccsc1/C=N/NC(=O)c1nnn(-c2nonc2N)c1-c1ccc2c(c1)OCO2 | x | 2% | -5 | -3 | 7%
Cc1ccc(OC2CCN(C(=O)C3CCC(=O)N(C4CC4)C3)CC2)cc1 (centres undefined) | x | 7% | 11 | 7 | -1%
CCNC(=S)Nc1cc(C)ccn1 | -6% | 2% | 29* | 14 | 5%
N#Cc1nc(-c2cccc3ccccc23)oc1NCCN1CCCCC1 | -1% | 2% | 32 | 19 | -3%
Nc1c(C(=O)Nc2ccc(F)cc2)sc2nc(-c3ccco3)ccc12 | -9% | -48% | 67 | 32* | 0%
O=C1C2C3C=CC(CO)(O3)C2C(=O)N1c1ccc(-c2ccccc2)cc1 (centres undefined) | -11% | -163% | 46 | 23* | u
COc1ccc(N(Cc2cc3ccccc3[nH]c2=O)S(=O)(=O)c2ccc(C)cc2)cc1 | -7% | 10% | 39* | 27* | -2%
O=C(NCCc1c[nH]c2ccccc12)Nc1ccccc1 | -2% | -1% | 14 | 24* | 5%
CCCn1c(-c2ccc(F)cc2)nc2c(NCC3CCN(C)CC3)nc(C)nc21 | 0% | x | x | x | x
COc1cc(/C=C/C(=O)N2CCN(Cc3ccccc3)CC2)cc(OC)c1OC | -3% | -3% | 11 | -6 | 1%
CCN(Cc1cnn(C)c1)C(=O)c1ccc2nc(Cc3cccc(Cl)c3)oc2c1 | 0% | -2% | 9 | 9 | 4%
O=C(Nc1ccc(NC(=O)c2ccco2)nc1)c1cccc(F)c1 | 1% | -23% | 82* | 40* | 2%

From PubChem
